Screening results: PubChem, National Center for Advancing Translational Sciences (NCATS)
Rows were chosen to be rich in hits. Some 7.4% of all compounds tested hit in one or more screens of this group.
ELG1 genotoxic: inducers of genotoxicity in HEK293T ELG1-luciferase cells | HEK293T ELG1-luciferase reporter, luminescence, 16 h | Potency, µM (highest dose often 46 µM), for the others: top-dose activity change, positive = activation, actives largely listed as activators | hit rate 1.3% among 330,000 | AID 504466; also: % of control where 0% means no effect; nearly all actives have a fitted effect of over 60% in size
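16 hr compound incubation (37 °C, 5% CO2) of HEK293T cells carrying luciferase-tagged ELG1; luciferase then measured by ONE-Glo luminescence after 30 min at RT.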
SMN2 splice enh: increases expression of the SMN2 splice variant; HEK293 SMN2-luciferase splicing reporter, luminescence, 30-36 h; Potency, µM (titrated, usually from 46.1 µM), for the others: at the top dose activity change, positive = activation, hits mostly activators; hit rate 2.8% among 210,000; AID 1458; also: % of control where 0% means no effect; nearly all actives have a fitted effect of over 55% in size
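qHTS luciferase splicing reporter: luminescence rises when SMN2 exon 7 is included in transfected HEK293 cells. Compound exposure lasted 30-36 h at 37C, with 4.5 mM final sodium butyrate as control, followed by a ONE-Glo read.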
FLuc counter: counter-screen for miR-21 project: firefly luciferase inhibitors or activators; Potency, µM (doses to about 57.5 µM), inactives show at the highest dose activity change, negative = inhibition, most hits filed as inhibitors; purified FLuc, Km substrates, luminescence inhibition; AID 588342; hit rate 6.9% among 360,000; P08659;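 also: plate controls were vehicle for no effect and reference inhibitor for full effect; nearly all actives have a fitted effect of over 55% in size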
Target sequence (P08659 whole entry, looked up): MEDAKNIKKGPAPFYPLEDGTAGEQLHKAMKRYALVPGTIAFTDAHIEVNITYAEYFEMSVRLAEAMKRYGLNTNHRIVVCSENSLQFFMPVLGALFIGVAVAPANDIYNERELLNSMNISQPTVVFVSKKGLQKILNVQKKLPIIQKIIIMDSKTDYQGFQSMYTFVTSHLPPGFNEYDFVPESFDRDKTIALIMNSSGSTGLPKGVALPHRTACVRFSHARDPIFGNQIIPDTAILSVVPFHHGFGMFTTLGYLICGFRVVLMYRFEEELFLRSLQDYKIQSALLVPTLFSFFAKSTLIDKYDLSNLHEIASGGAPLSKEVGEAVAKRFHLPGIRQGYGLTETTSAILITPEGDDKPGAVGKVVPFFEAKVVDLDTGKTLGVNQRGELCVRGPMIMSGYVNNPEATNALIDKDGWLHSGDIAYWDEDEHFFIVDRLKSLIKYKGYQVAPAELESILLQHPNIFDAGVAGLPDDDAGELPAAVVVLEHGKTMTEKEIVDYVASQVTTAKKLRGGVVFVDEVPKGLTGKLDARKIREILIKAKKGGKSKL
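Biochemical qHTS of compounds, final roughly 60 µM downward over six points, against 10 nM purified firefly luciferase using Km concentrations of substrates (10 uM D-luciferin, 10 uM ATP) in Tris acetate pH 7.5 buffer; luminescence output.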
NPC1 prom act: activates the NPC1 promoter; Huh7 NPC1 promoter luciferase reporter, 24 h; Potency, µM (top dose mostly 9.22 µM), for inactives: at the highest dose activation, most hits filed as activators; hit rate 2.4% among 320,000; AID 485313; also: % of control where 0% means no effect; nearly all actives have a fitted effect of over 60% in size
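Readout is luciferase luminescence, reflecting NPC1 promoter activation in stably transfected Huh7 cells after 24 h compound exposure at 37 °C in reduced-serum medium with 10% FBS.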
Rab9 promoter act: activates the Rab9 promoter; Huh7 Rab9 promoter-luciferase reporter, luminescence, 24 h; Potency, µM (highest dose often 9.22 µM), for the others: top-dose activation, negative = inhibition, most hits filed as activators; hit rate 2.8% among 320,000; AID 485297; also: % of control where 0% means no effect; nearly all actives have a fitted effect of over 60% in size
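Rab9 promoter-driven luciferase in stably transfected Huh7 cells; 1500 cells/well rested 2 h, exposed to compound in DMSO for 24 h at 37 °C, 5% CO2. Luminescence read 10 min after adding luciferase reagent at ambient temperature.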
The depositor's hits bear a star; [ ] = remark or other dose. Calls follow the shape of the dose curve; as a rule, active = well fitted curve in the direction sought with a large enough effect; inconclusive = small, poorly fitted or top-dose-only effect, or another doubt; inactive = no such curve, though single readings can be large; an effect the other way counts as inactive or inconclusive. Potency is read from the fitted curve at half-maximal effect.

O=C1[C@@H]2Cc3c([nH]c4ccccc34)C(c3cccc([N+](=O)[O-])c3)N2C(=O)CN1C1CCN(Cc2ccccc2)CC1 (stereo partly specified) was read as ELG1 genotoxic -0.5%, FLuc counter -2.3%, NPC1 prom act -17.2% and Rab9 promoter act -6.6%.
`Cc1cc(C)c2c(c1)N[C@H](c1cccs1)[C@@H]1CCO[C@H]21` gave ELG1 genotoxic 0.5%, FLuc counter 2.0%, NPC1 prom act -3.9% and Rab9 promoter act 0.1%.
O=C(/C=C/c1cn(-c2ccccc2)nc1-c1ccccc1)Nc1ccc(C(=O)O)cc1 was read as ELG1 genotoxic 4.1%, FLuc counter 0.849µM*, NPC1 prom act 24.4% and Rab9 promoter act inconclusive.
For Cc1ccc(-c2nnc(N)o2)cc1 the results were ELG1 genotoxic 8.9%, SMN2 splice enh 14.6%, FLuc counter inconclusive, NPC1 prom act -0.2% and Rab9 promoter act -1.4%.
`CN(C)CCC1c2ccc(Cl)cc2CCc2cccnc21` (stereo unspecified) (tested in a mixture with another compound) gave ELG1 genotoxic -4.2%, FLuc counter -2.9%, NPC1 prom act 8.6% and Rab9 promoter act 0.6%.
Screening O=C(Nc1ccc(F)cc1)c1ccc2nc[nH]c2c1 returned ELG1 genotoxic 5.2%, SMN2 splice enh inconclusive, FLuc counter inconclusive, NPC1 prom act 26.5% and Rab9 promoter act 18.3%.
For CCOc1ccc(NC(=O)c2cc3c(-c4ccccc4F)nn(C)c3s2)cc1 the results were SMN2 splice enh -23.0% and FLuc counter inconclusive.
Cc1ccccc1OCC(=O)Nc1nnc(S(=O)(=O)N(C)c2ccccc2)s1 was read as FLuc counter 0.953µM*.
O=C(c1cccs1)c1ccc(-c2cccs2)s1 was read as ELG1 genotoxic inconclusive, SMN2 splice enh inconclusive, FLuc counter 0.301µM*, NPC1 prom act inconclusive and Rab9 promoter act 0.501µM*.
`Fc1ccc(Nc2nc(-c3ccncc3)cs2)cc1` gave ELG1 genotoxic -1.2%, SMN2 splice enh inconclusive, FLuc counter inconclusive, NPC1 prom act inconclusive and Rab9 promoter act inconclusive.
O=C(NNC(=O)C1CC(c2cccs2)=NO1)Nc1ccc(Cl)cc1 (stereo unspecified) was read as ELG1 genotoxic 3.1%, FLuc counter 3.1%, NPC1 prom act -3.9% and Rab9 promoter act 0.9%.
`CCOc1ccc2nc(-c3ccccc3)[nH]c2c1` gave ELG1 genotoxic inconclusive, SMN2 splice enh 14.1µM*, FLuc counter 1.07µM*, NPC1 prom act 0.794µM* and Rab9 promoter act inconclusive.
Screening CC(=O)Nc1ccc(S(=O)(=O)NCc2cn3ccsc3n2)cc1 returned ELG1 genotoxic 1.4%, SMN2 splice enh 4.5%, FLuc counter -1.5%, NPC1 prom act -2.1% and Rab9 promoter act -4.9%.
For Cc1cc(Cl)ccc1OCC(=O)Nc1c(C(=O)c2ccccc2)oc2ccccc12 the results were SMN2 splice enh -4.0% and FLuc counter -1.9%.
Screening CC1(C)CC2(C)OC(=N)C1(C#N)C2(C#N)C#N (stereo unspecified) returned ELG1 genotoxic 22.1%, FLuc counter -1.3%, NPC1 prom act -2.5% and Rab9 promoter act -4.5%.
For O=c1c2ccccc2oc2nc(-c3ccco3)n(CCc3ccccc3)c(=O)c12 the results were ELG1 genotoxic 0.9%, SMN2 splice enh -8.8%, FLuc counter 4.5%, NPC1 prom act 6.9% and Rab9 promoter act 12.7%.
`CCC1(C)Cc2c(sc3nc(SC)[nH]c(=S)c23)CO1` (stereo unspecified) gave ELG1 genotoxic -7.7%, FLuc counter inconclusive, NPC1 prom act -4.7% and Rab9 promoter act -0.9%.
Screening COc1ccc(-c2csc(NC(=O)c3ccc(OCC(=O)N4CCOCC4)c(OC)c3)n2)cc1 returned ELG1 genotoxic -10.6%, SMN2 splice enh -31.1%, FLuc counter 16.9µM*, NPC1 prom act -0.5% and Rab9 promoter act 10.7%.
`O=C(COC(=O)c1cncc(Br)c1)Nc1ccc2c(c1)OCO2` gave ELG1 genotoxic -3.3%, SMN2 splice enh 15.5%, FLuc counter 1.1%, NPC1 prom act -14.8% and Rab9 promoter act 9.5%.
Cc1cc(SCC(=O)c2ccccc2)n2ncc(-c3ccccc3)c2n1 was read as ELG1 genotoxic 8.6%, FLuc counter 9.53µM*, NPC1 prom act 5.01µM* and Rab9 promoter act 3.55µM*.
c1ccc(-c2nnc(CSc3nncs3)o2)cc1 was read as ELG1 genotoxic 23.1µM*, SMN2 splice enh inconclusive, FLuc counter inconclusive, NPC1 prom act 27.9% and Rab9 promoter act 25.2%.
Screening C[C@@H](C(=O)Nc1ccc2c(c1)OCCO2)n1nnc2ccccc2c1=O returned ELG1 genotoxic inconclusive, FLuc counter 8.49µM*, NPC1 prom act 3.55µM* and Rab9 promoter act 3.55µM*.
Screening O=[N+]([O-])c1cccc(CSC2=NCCN2S(=O)(=O)c2ccccc2)c1 returned ELG1 genotoxic -11.4%, FLuc counter -2.2%, NPC1 prom act -0.8% and Rab9 promoter act -4.2%.
COc1ccc2nc(N3CCC(C)CC3)c(C#N)cc2c1 was read as ELG1 genotoxic inconclusive, SMN2 splice enh 20µM*, FLuc counter 10.7µM*, NPC1 prom act inconclusive and Rab9 promoter act 3.98µM*.
`COc1ccc(N/C=C/C(=O)c2ccccc2)cc1` gave ELG1 genotoxic 0.411µM*, FLuc counter 0.12µM*, NPC1 prom act 0.316µM* and Rab9 promoter act 0.126µM*.
`Cc1[nH]n(-c2cccc(Cl)c2)c(=O)c1C=NCC(C)C` gave ELG1 genotoxic 20.6µM*, SMN2 splice enh 12.6µM*, FLuc counter 23.9µM*, NPC1 prom act 3.16µM* and Rab9 promoter act 2.82µM*.
`NCCC(=O)O` gave SMN2 splice enh -5.3%.
Screening C=CCOc1ccc(C(=O)/C=C2/C(=O)Nc3ccccc32)cc1 returned ELG1 genotoxic 16.1%, FLuc counter 1.51µM*, NPC1 prom act -4.3% and Rab9 promoter act -1.6%.
Clc1ccc(-c2cn3cccnc3n2)cc1 was read as ELG1 genotoxic 16.4µM*, SMN2 splice enh -5.0%, FLuc counter 10.7µM*, NPC1 prom act 26.9% and Rab9 promoter act inconclusive.
For Cc1cccc(NC(=O)CSCc2cc(=O)n3nc(C4CC4)sc3n2)c1 the results were ELG1 genotoxic 5.9%, FLuc counter 0.9%, NPC1 prom act -1.3% and Rab9 promoter act -1.8%.
Screening O=C(Nc1ccc(OCC(F)(F)C(F)F)cc1)c1ccncc1 returned ELG1 genotoxic -9.2%, SMN2 splice enh -66.4%, FLuc counter -2.8%, NPC1 prom act -4.5% and Rab9 promoter act -9.8%.
For O=C(CCC(=O)c1cccs1)OCc1ccc([N+](=O)[O-])cc1 the results were ELG1 genotoxic -2.4%, FLuc counter -11.9%, NPC1 prom act -2.1% and Rab9 promoter act inconclusive.
